Assay results published in PubChem BioAssay (NCI).
This is part of a sample that, as a whole, favours compounds with a hit. Of some 79,000 tested, about 15% had one in any assay. Values without a mark were called inactive. Activity calls are given as the source filed them. No stated cut-off is given here; in the data, active means growth inhibition above about 70%; inactive means the rest.

Key:
[1] = NCI Yeast Anticancer Drug Screen. Data for the rad50 strain (AID 155);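 further: 0% = growth of vehicle-only cultures of the same strain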; settings: S. cerevisiae rad50 strain growth inhibition, stronger effect = higher value
Method in brief: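 DNA repair mutant yeast, compound exposure, growth read-out; inhibition is taken relative to vehicle.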

[2] = NCI Yeast Anticancer Drug Screen. Data for the mec2-1 strain (AID 157); settings: S. cerevisiae mec2-1 strain, stronger effect = higher value
Method in brief: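 Readout is yeast growth inhibition, normalised to vehicle-treated controls, in the mec2-1 strain exposed to compound.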

[3] = NCI Yeast Anticancer Drug Screen. Data for the sgs1 mgt1 strain (AID 161);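 further: 0% = growth of cultures given vehicle only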; settings: S. cerevisiae sgs1 mgt1 strain, stronger effect = higher value
Method in brief: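 Growth of a repair-deficient yeast mutant was monitored after compound treatment and expressed as inhibition relative to vehicle-treated cultures.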

[4] = NCI Yeast Anticancer Drug Screen. Data for the cln2 rad14 strain (AID 165);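 further: 0% = growth equal to vehicle treated cultures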; settings: S. cerevisiae cln2 rad14 strain, stronger effect = higher value
Method in brief: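 Relative to vehicle controls, growth inhibition of compound-treated cln2 rad14 yeast was recorded.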

[5] = NCI Yeast Anticancer Drug Screen. Data for the bub3 strain (AID 167); settings: S. cerevisiae bub3 mutant strain, stronger effect = higher value
Method in brief: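 In this screen, a yeast mutant lacking normal mitotic checkpoint function is challenged with compound. Relative growth versus vehicle gives the inhibition value.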

[6] = NCI Yeast Anticancer Drug Screen. Data for the mlh1 rad18 strain (AID 175); settings: S. cerevisiae mlh1 rad18 strain growth inhibition, stronger effect = higher value
Method in brief: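 Test agents were incubated with a yeast strain of defined genotype (DNA damage repair defect). Inhibition of growth was derived by comparison with vehicle-exposed cultures.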

[7] = at 5.0 µM (retest, dose inferred, filed as 0.5)
[8] = at 50.0 µM (retest, dose inferred, filed as 5.0)

Row | Compound | growth inhibition [1, 7] | growth inhibition [1, 8] | growth inhibition ([1]; at 50.0 µM) | growth inhibition [2, 7] | growth inhibition [2, 8] | growth inhibition ([2]; at 50.0 µM) | growth inhibition [3, 7] | growth inhibition [3, 8] | growth inhibition ([3]; at 50.0 µM) | growth inhibition [4, 7] | growth inhibition [4, 8] | growth inhibition ([4]; at 50.0 µM) | growth inhibition [5, 7] | growth inhibition [5, 8] | growth inhibition ([5]; at 50.0 µM) | growth inhibition [6, 7] | growth inhibition [6, 8] | growth inhibition ([6]; at 50.0 µM)
1 | C[Si](C)(CCC(=O)O)O[Si](C)(C)CCC(=O)O | -6% | 91% (active) | 99.5% (active) | -4% | 92% (active) | 99.7% (active) | -6% | 91% (active) | 99.5% (active) | -1% | 59% | 98.2% (active) | -9% | 99% (active) | 99.5% (active) | -1% | 68% | 99.2% (active)
2 | CC(C)(C)CC(=O)O | 8% | 9% | 5.05% | 5% | 3% | 18.1% | -5% | 2% | 29.1% | -2% | -4% | 27.1% | 2% | 13% | 26.9% | 7% | 8% | -2.2%
3 | CC1=C(C(=O)OCCO[N+](=O)[O-])C(c2ccccc2[N+](=O)[O-])C(C(=O)OC(C)C)=C(C)N1 (centres undefined) | 11% | 97% (active) | 83.5% (active) | 22% | 97% (active) | 87.7% (active) | -2% | 97% (active) | 90.3% (active) | 10% | 92% (active) | 86.9% (active) | -3% | 97% (active) | 89.6% (active) | 19% | 97% (active) | 85.5% (active)
4 | Cc1ccc(S(=O)(=O)NNC(C[N+](=O)[O-])c2ccccc2)cc1 (centres undefined) | 69% | 99% (active) | 96.9% (active) | 5% | 100% (active) | 44.4% | 23% | 99% (active) | 96.2% (active) | 8% | 74% (active) | 70.7% (active) | 17% | 99% (active) | 92.7% (active) | 36% | 99% (active) | 96% (active)
5 | O=Nc1c(O)c2ccccc2c2ccc([N+](=O)[O-])cc12 | 21% | 64% | 69.8% | 48% | 95% (active) | 84.8% (active) | 35% | 87% (active) | 91.7% (active) | 12% | 52% | 42.9% | 20% | 65% | 85.2% (active) | 37% | 90% (active) | 88% (active)
6 | CC(C)SC(=S)Nc1ccc(Cl)c([N+](=O)[O-])c1 | 25% | 99% (active) | 99.3% (active) | 15% | 99% (active) | 99.6% (active) | 18% | 100% (active) | 99.5% (active) | 2% | 99% (active) | 99.2% (active) | 12% | 99% (active) | 99.5% (active) | 30% | 99% (active) | 99.4% (active)
7 | CCCOC(=O)CSC#N | 39% | 97% (active) | 97.9% (active) | 33% | 98% (active) | 98% (active) | 56% | 98% (active) | 98.2% (active) | 28% | 95% (active) | 97.8% (active) | 33% | 98% (active) | 97.8% (active) | 41% | 98% (active) | 98% (active)
8 | Nc1ccccc1O | 26% | 58% | 55.8% | 17% | 37% | 35% | 17% | 40% | 51.1% | 15% | 30% | 8.3% | 54% | 77% (active) | 71% (active) | 45% | 77% (active) | 73.2% (active)
9 | CC/S(=N\S(=O)(=O)c1ccc(C)cc1)c1cccc[n+]1[O-] (centres undefined) | 83% (active) | 97% (active) | 96.1% (active) | 82% (active) | 99% (active) | 96.7% (active) | 79% (active) | 98% (active) | 98% (active) | 51% | 98% (active) | 91.2% (active) | 85% (active) | 98% (active) | 96.3% (active) | 87% (active) | 98% (active) | 95.4% (active)
10 | Cc1ccc(S(=O)(=O)Nn2c(S)c(C#N)c(-c3ccc(Cl)cc3)c(C#N)c2=O)cc1 | 29% | 73% (active) | 55.6% | 17% | 66% | 75.2% (active) | 19% | 91% (active) | 81.8% (active) | 40% | 56% | 32.4% | 45% | 79% (active) | 65.9% | 24% | 56% | 73.8% (active)
11 | COc1ccc(/C=N/Nc2cc(C)nc3cc4c(cc23)OCO4)c2ccccc12 | 20% | 88% (active) | 82.6% (active) | 6% | 81% (active) | 85.8% (active) | 22% | 91% (active) | 86% (active) | 0% | 24% | 57.6% | 8% | 37% | 97.9% (active) | 12% | 82% (active) | 94.8% (active)
12 | CC(C)N1C(=O)C=CC1=O | 6% | 67% | 93.7% (active) | 7% | 60% | 98.8% (active) | 7% | 53% | 52.1% | 2% | 57% | 57% | 1% | 75% (active) | 46.6% | 3% | 60% | 54%
13 | Cc1c2ccccc2c(CO)c2cc(F)c3ccccc3c12 | 71% (active) | 98% (active) | 71.5% (active) | 95% (active) | 99% (active) | 34% | 97% (active) | 99% (active) | 84.2% (active) | 87% (active) | 98% (active) | 31.9% | 91% (active) | 98% (active) | 85% (active) | 95% (active) | 98% (active) | 92.7% (active)
14 | Cc1ccc(S(=O)(=O)NC(CCC(=O)Nc2ccccc2)C(=O)O)cc1 (centres undefined) | -4% | 0% | 12.8% | -4% | -4% | 18.9% | -6% | -20% | 21.2% | -5% | -15% | 22% | -3% | 2% | 96.2% (active) | 0% | -2% | 40.5%
15 | Cc1cc2c(Br)cc(Br)c(O)c2nc1C(=O)c1ccccc1 | 23% | 39% | 31.8% | 16% | 38% | 19.5% | 37% | 90% (active) | 35.8% | 33% | 80% (active) | 43.9% | 20% | 87% (active) | 29.9% | 32% | 33% | 21.8%
16 | C/C=C\C=N\NC(N)=S | 4% | 5% | 8.9% | -3% | 5% | 83.7% (active) | 3% | 6% | -17.4% | 3% | -3% | -24.6% | 2% | 7% | -2.1% | 2% | 1% | 28.6%
17 | CCOC(=O)Cc1csc2[n+]1C(=O)/C(=C\c1cccc(Cl)c1Cl)S2 | 11% | 20% | 69.4% | 0% | 28% | 60% | 1% | 52% | 83.4% (active) | -11% | 32% | 31.8% | -32% | 52% | 75.8% (active) | 14% | 29% | 72.5% (active)
18 | COc1ccc(NC2Oc3cc4c(cc3C(c3cccc(OC)c3OC)C2C)OCO4)cc1 (centres undefined) | -24% | 17% | 48% | -13% | -15% | 49.5% | -6% | -1% | 47.9% | -10% | 12% | 41.1% | -32% | 13% | 65.3% | -19% | 9% | 71.3% (active)
